Reference: PMC4336329 (PLoS ONE, 2015)
Among all 310,000 compounds or so, about 14,000 (4.5%) showed an effect of 50% or more. The effect is printed as a negative number. The entries come from a sample that favours strong results as a whole.

These molecules were tested against human ether-à-go-go-related gene (hERG) potassium channel (human, UniProt Q12809) (assay: primary screen, population patch clamp on CHO cells stably expressing hERG; higher = less effect of the substance).
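Also: peak tail current of the secondary pulse compared with the same well before compound.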

Chain of human ether-à-go-go-related gene (hERG) potassium channel (Q12809 whole entry, looked up): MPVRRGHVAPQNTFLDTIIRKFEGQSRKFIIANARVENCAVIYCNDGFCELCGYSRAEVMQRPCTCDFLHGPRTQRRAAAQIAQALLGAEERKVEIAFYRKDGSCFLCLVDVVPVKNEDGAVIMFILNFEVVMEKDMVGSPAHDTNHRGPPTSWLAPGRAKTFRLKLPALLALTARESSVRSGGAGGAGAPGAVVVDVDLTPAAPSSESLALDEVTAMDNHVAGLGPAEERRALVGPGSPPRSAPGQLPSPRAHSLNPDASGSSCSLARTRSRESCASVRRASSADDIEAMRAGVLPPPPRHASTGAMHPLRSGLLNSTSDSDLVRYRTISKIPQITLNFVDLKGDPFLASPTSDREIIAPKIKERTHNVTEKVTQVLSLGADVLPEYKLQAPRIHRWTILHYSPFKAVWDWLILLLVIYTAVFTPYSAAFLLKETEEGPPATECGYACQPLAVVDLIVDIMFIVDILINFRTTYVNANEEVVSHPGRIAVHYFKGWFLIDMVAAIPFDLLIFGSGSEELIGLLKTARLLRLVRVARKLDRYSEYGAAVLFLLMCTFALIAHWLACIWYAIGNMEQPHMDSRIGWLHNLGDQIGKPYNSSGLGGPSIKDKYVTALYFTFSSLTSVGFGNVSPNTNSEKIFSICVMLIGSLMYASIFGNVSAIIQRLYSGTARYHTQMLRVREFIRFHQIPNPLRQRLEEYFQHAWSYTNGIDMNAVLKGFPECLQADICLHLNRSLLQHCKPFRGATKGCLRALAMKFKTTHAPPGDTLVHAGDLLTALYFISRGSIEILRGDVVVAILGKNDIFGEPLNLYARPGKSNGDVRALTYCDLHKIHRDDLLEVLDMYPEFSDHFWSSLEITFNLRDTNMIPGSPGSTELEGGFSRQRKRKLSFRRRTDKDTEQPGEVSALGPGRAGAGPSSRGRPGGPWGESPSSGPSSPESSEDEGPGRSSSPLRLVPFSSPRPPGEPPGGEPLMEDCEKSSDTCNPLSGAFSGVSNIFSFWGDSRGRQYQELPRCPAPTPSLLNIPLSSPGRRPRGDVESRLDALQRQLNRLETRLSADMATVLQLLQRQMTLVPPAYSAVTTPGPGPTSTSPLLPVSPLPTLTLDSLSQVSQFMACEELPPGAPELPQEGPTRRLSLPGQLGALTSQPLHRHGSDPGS

| SMILES | hERG current change (%, negative = inhibition) at 10uM [%] |
| --- | --- |
| CC(=O)c1ccc(NC(=O)CSc2nnc(-c3ccco3)c(-c3ccco3)n2)cc1 | -33 |
| CCN=C1SC(CC(=O)NCC)C(=O)N1CC (centres unmarked) | -12.5 |
| CCOC(=O)c1ccc(Cl)c(S(=O)(=O)N2CCCC2)c1 | 23.8 |
| Cc1ccc(C)c(NC(=O)c2nnn(Cc3ccccc3)c2N)c1 | -6.11 |
| COCCOC(=O)C(C#N)c1nc2ccccc2nc1N1CCN(Cc2ccccc2)CC1 (centres unmarked) | -64.3 |
| Cc1nc2sc(C(c3cccc(F)c3)N3CCCCC3)c(O)n2n1 (centres unmarked) | 4.79 |
| Cc1cc(C)c2cc(C(=O)Nc3ccc4c(c3)OCO4)[nH]c2c1 | 16.2 |
| CC#CCN1c2ccccc2[C@]23C[C@@H](C(=O)OC)N(C(=O)c4ccco4)C2=NC(C(=O)OC)=C(C(=O)OC)[C@H]13 | -2.03 |
| COc1cc(/C=C(\C#N)c2ccccn2)ccc1OCC(=O)Nc1cccc(C(F)(F)F)c1.Cl | 0.582 |
| CC(=O)N1CCc2cc(S(=O)(=O)CCC(=O)NCc3ccco3)ccc21 | 12.5 |
| COC(=O)CCCC1=CC2=CC(=O)C(C)(OC(=O)c3cccs3)C(=O)C2=CN1Cc1ccc2c(c1)OCO2 (centres unmarked) | -7.74 |
| CN(CCO)c1ncnc2c1sc1nc(N3CCOCC3)c3c(c12)CCC3 | -55.2 |
| COC(=O)c1sccc1S(=O)(=O)N1CCCC(N(C)CCc2ccccn2)C1 (centres unmarked) | -22.7 |
| Cc1occc1-c1nnc(SCC(=O)NC2CCCC2)n1C | 15.5 |
| Cc1ccn2c(-c3csc(NCc4ccccc4)n3)c(C)nc2c1.Cl | -72.4 |
| Cc1ccc(C)c(S(=O)(=O)NCc2ccc(C(=O)N3CCN(c4ccccc4)CC3)cc2)c1 | -3.21 |
| COc1ccc(-n2nnnc2SCC(=O)N2CCCc3ccccc32)cc1OC | -13.4 |
| CCOC(=O)c1cc(-c2ccc(F)cc2)n(CCC(=O)NC2CCN(Cc3ccccc3)CC2)c1C | -64.2 |
| CCOC(=O)C1CCCN(c2nnnn2-c2ccccc2)C1 (centres unmarked) | -5.57 |
| COc1cccc(OC)c1OCCCN1CCOCC1 | 4.22 |
| Cc1ccc(/C=N/Nc2ccc3ccccc3n2)o1 | -47.4 |

| SMILES | hERG current change (%, negative = inhibition) at 10uM [%] |
| --- | --- |
| O=C(OCc1ccc(F)cc1)c1cc(S(=O)(=O)N2CCCCC2)ccc1N1CCOCC1 | 2.16 |
| Cc1cc(C)cc(N(CC(=O)Nc2ccc(C(F)(F)F)cc2)S(=O)(=O)c2c(C)[nH]c(=O)[nH]c2=O)c1 | -88 |
| COC(=O)CCNCCSc1nnc(-c2ccco2)n1Cc1ccccc1.O=C(O)C(=O)O | -64.5 |
| CCS(=O)(=O)N1CCC(C(=O)NCc2cccnc2)CC1 | -11.7 |
| CCCCOP(=O)(OCCCC)/C(C#N)=C(/C)O | 13.1 |
| CCN1CCN(C(=O)Cc2c(C)n(C(=O)c3ccc(Cl)cc3)c3ccc(OC)cc23)CC1.Cl | -38.6 |
| CCOCCCNC(=S)NC1CC2CCC(C1)N2Cc1ccccc1 (centres unmarked) | -23 |
| CCCn1c(SCC(=O)Nc2ccccc2-c2ccccc2)nnc1-c1ccoc1C | -26 |
| CC(C)Oc1cccc(C(=O)C2CCCN(Cc3cccn3-c3cccnc3)C2)c1 (centres unmarked) | -27.7 |
| COc1ccc(CCNC(=O)C2CCCN(Cc3nc(-c4ccccc4C)oc3C)C2)cc1OC (centres unmarked) | -57.7 |
| Cc1ccn2c(NCc3ccccc3)c(-c3cccs3)nc2c1 | 12.5 |
| CC1CCN(S(=O)(=O)c2ccccc2)CC1 | -3.32 |
| COc1ccc(NC(=O)c2cc([N+](=O)[O-])ccc2O)cc1 | -57.6 |
| O=C(CN1C2CCC1CC(O)(c1cccnc1)C2)Nc1ccc2c(c1)OCO2 (centres unmarked) | -53.1 |
| CC1CCN(CC(=O)Nc2ccccc2C(=O)NC2CC2)CC1 | -17.4 |
| CSCC[C@H](NC(=O)OC(C)(C)C)c1nnc(SCc2ccccc2)o1 | -51.3 |
| COc1ccccc1C(=O)N1CCN(C2CCN(Cc3ccccc3)CC2)CC1 | -23.2 |
| COc1ccc(OC)c(C(=O)Cn2nnc3ccccc3c2=O)c1 | 9.14 |
| CCCSc1nc(N)c(C#N)c(-c2ccc(C)cc2)c1C#N | 15.7 |
| CCOC(=O)/C(C#N)=C/c1ccc(N2CCN(C)CC2)cc1 | -27.8 |
| CCOC(=O)c1nc(C)sc1-c1ccnn1S(=O)(=O)c1cccc(Cl)c1 | -22.5 |

| SMILES | hERG current change (%, negative = inhibition) at 10uM [%] |
| --- | --- |
| Cc1ccc(-n2ncc3c2CCCC3NC(=O)c2ocnc2C)cc1C (centres unmarked) | 1.26 |
| CCCc1cc(=O)oc2c(CN(CC)CC)c(O)c(Cl)cc12 | -39.8 |
| CC1=CCC2C(=O)N(c3ccc(C)cc3)C(=O)C2C1 (centres unmarked) | -4.42 |
| COc1ccc(C2C(C(=O)N3CCCC3)c3cc(OC)c(OC)cc3C(=O)N2C)cc1OC (centres unmarked) | 0.414 |
| COc1ccc(C(=O)COC(=O)CNC(=O)c2ccc(OC)cc2)cc1 | -52.6 |
| Cn1c(=O)c2c(=O)cc(NNC(=O)C(C)(C)C)[nH]c2n(C)c1=O | 0.349 |
| CCc1ccccc1S(=O)(=O)Cc1ccc(C(=O)NCc2cccs2)o1 | -22.5 |
| CCn1c(Cn2nnc(-c3ccccc3)n2)nnc1SCC(=O)Nc1ccccc1 | -7.39 |
| O=C(COc1ccc(S(=O)(=O)N2CCOCC2)cc1)N1CCOCC1 | 10.6 |
| Cc1ccc(SCCNC(=S)Nc2cc(C)ccc2C)cc1 | 4.34 |
| CC(C(=O)N1CCN(Cc2ccccc2)CC1)c1ccc([N+](=O)[O-])cc1 (centres unmarked) | -43.7 |
| NC(=O)c1cc[n+](CC2=C(C(=O)[O-])N3C(=O)[C@@H](NC(=O)C(c4ccccc4)S(=O)(=O)[O-])[C@H]3SC2)cc1.[Na+] (some centres unmarked) | 20.3 |
| Cc1ccn2c(-c3csc(NCc4ccco4)n3)c(C)nc2c1 | -64.9 |
| CCOc1ccc(CCNC(=O)COC(=O)/C=C/c2ccco2)cc1OCC | 12.9 |
| CCOC(=O)N1CCN(c2ccc(Cl)c(Cl)c2)CC1 | -11.1 |
| O=C(CCC1CCCN(Cc2cccc(Cl)c2)C1)NCc1ccccc1F (centres unmarked) | -50.9 |
| C=CCn1c(O)c(C(C)=NC2CC2)c(=O)[nH]c1=O | 9.27 |
| COc1ccc(-c2nc(CS(=O)CC(=O)NC3CCCC3)c(C)o2)cc1 (centres unmarked) | -16.4 |
| Cn1c(N)c(C(=O)COC(=O)CCCc2nc3ccccc3s2)c(=O)n(C)c1=O | 9.03 |
| CCCc1c2c(cc3c(=O)cc(C(=O)OCC)oc13)CCCC2 | -0.971 |
| C=CCN1C(=O)C2(C(C(=O)c3ccc(C)o3)=C(O)C(=O)N2CCCN2CCOCC2)c2ccccc21 (centres unmarked) | 3.04 |

| SMILES | hERG current change (%, negative = inhibition) at 10uM [%] |
| --- | --- |
| CCn1cc(C(=O)O)c(=O)c2cc(F)c(N/N=C/c3ccccc3)cc21 | -27.2 |
| CCN(CC)S(=O)(=O)c1ccc(N2CCCC2)c(NC(=O)Cc2cc(OC)c(OC)c(OC)c2)c1 | -8.43 |
| OC(CSc1c(Cl)cccc1Cl)CN1CCN(c2ccc(F)cc2)CC1 (centres unmarked) | -40.3 |
| CSc1ccc(C2NC(=O)c3ccccc3N2)cc1 (centres unmarked) | 5.54 |
| C=CCNC(=O)c1c(-c2c(F)cccc2Cl)noc1C | -1.62 |
| CCOC(=O)C1CCN(C(=O)CS(=O)Cc2nc(-c3ccc(C)cc3)oc2C)CC1 (centres unmarked) | -0.626 |
| O=C(CSc1nnc(-c2ccco2)o1)NC(=O)Cc1ccccc1 | -5.31 |
| CCOc1ccc(C(=O)N[C@H](C(=O)O)C(C)C)cc1 | 7.22 |
| O=[N+]([O-])c1ccc(-c2cc(-c3ccc(Cl)cc3)n[nH]2)cc1 | -4.49 |
| CCOC(=O)c1[nH]c(C)c(C(=O)N2CCc3c([nH]c4ccccc34)C2c2ccccn2)c1C (centres unmarked) | -0.347 |
| Cn1ccs/c1=N\S(=O)(=O)c1ccc(C(C)(C)C)cc1 | -11.5 |
| COC(=O)c1ccc2c(c1)NC1=C(C(=O)CC(C)(C)C1)C(c1ccncc1)N2 (centres unmarked) | -4.48 |
| CN(Cc1nccn1C)C(=O)C1CCC(=O)N(CCc2ccc(Cl)cc2)C1 (centres unmarked) | -53.8 |
| COc1cc(/C=N/NC(=O)c2ccc(Cn3cc([N+](=O)[O-])cn3)o2)cc(Br)c1O | -77.5 |
| O=C(CSc1nc2ccccc2[nH]1)N1CCN(c2ccc(F)cc2)CC1 | -55.6 |
| O=S(=O)(NCc1cccnc1)c1ccc(Cl)c(Cl)c1 | -10.9 |
| COCCNC(=O)[C@H](CSCc1ccccc1)N1Cc2ccccc2C1=O | -42.6 |
| CCOC(=O)C1CCCN(C(=O)c2cn(CC)c3ccc(S(=O)(=O)N(C)C)cc3c2=O)C1 (centres unmarked) | 11.9 |
| Cc1ccc2nc3c(cc(C(=O)NC4CCS(=O)(=O)C4)n3Cc3ccccc3)c(=O)n2c1 (centres unmarked) | 19.6 |
| COc1ccccc1C(=O)Nc1ccnn1C1CCN(C/C=C/c2ccc(F)cc2)CC1 | -76.6 |
